# Results reported in PubChem BioAssay.
# Calls of active or inactive are those of the source. Unless noted, how the calls were made is not given here.
# Experiments:
# [1] = kinase inhibitors against Plasmodium liver-stage infection, cell-based, known kinase inhibitor set, luminescence, hepatoma host viability (AID 624392); conditions: Plasmodium liver stage in hepatoma cells, luciferase luminescence, concentration not given here; liver cell % of control: measured here: host liver cell viability; parasite % of control: stronger effect = lower value;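 further: infected cells incubated roughly two days before readout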
# [2] = modulators of glucocorticoid suppression of NF-kB, cell-based, luciferase, IL-1B stimulus, dexamethasone (AID 624486); conditions: NF-kB luciferase reporter, IL-1B + dexamethasone, luminescence; percent of negative control (+Dex): actives lie on both sides, concentration not given here; z-score: measured here: IL-1B alone, no Dex;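 on percent of negative control (+Dex): 100% = mean signal of vehicle control wells on the plate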
# [3] = kinase inhibitors altering Pseudomonas killing of worms, whole organism (AID 651566);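 further: tested at 14 µM; sign flipped so higher z means a lower ratio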; conditions: C. elegans killed by P. aeruginosa, survival ratio
# [4] = activators of macrophage pro-inflammatory response, cell-based, murine, luminescence (AID 652131); conditions: murine macrophage pro-inflammatory reporter, stronger effect = higher value
# [5] = IRF3 reporter activation in THP-1 macrophages, cell-based, PMA-stimulated THP-1, luminescence (AID 1053176); conditions: PMA-differentiated THP-1, IRF3 reporter luminescence; stronger effect = higher value
# [6] = survival rescue of mitochondrial mutant cells in low glucose, primary screen, MELAS cybrids, Rieske KO mouse fibroblasts, CellTiter-Glo (AID 1508586;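 active means mean z-score across replicates of 1.96 or higher in either the MELAS or the Rieske mutant cell line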;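 further: z relative to plate mean and SD of compound and empty wells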)
# [7] = stimulators of nuclear beta-catenin in C2C12, primary screen, imaging, WNT3A-conditioned medium, mouse C2C12, NPC library (AID 1117326; in the data active means nuclear beta-catenin stimulation mostly above about 4.2%, no sharp cut-off; inactive means mostly below about 10%); conditions: stronger effect = higher value
# [8] = stimulators of insulin release from INS-1E, primary screen, cell-based, 5 mM glucose, NPC library (AID 1117329;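 active means compound raises insulin release from rat beta cells at 5 mM glucose, no numeric limit stated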); conditions: rat INS-1E insulin secretion, at 10 µM, stronger effect = higher value
# [9] = growth inhibition of GSK3B-pretreated HCT116 cells – cell-based, CellTiter-Glo, 0.2 to 20 µM (AID 1117336;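 active means compounds lowering colon cancer cell viability after pretreatment blocking the GSK3B kinase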); conditions: HCT116 viability after GSK3B inhibitor, at 20 µM, stronger effect = higher value
# [10] = inhibition of endothelial tube formation, primary screen, imaging, VEGF stimulated, CD31 staining, tube area, NPC library (AID 1117340;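 active means compound that reduces growth-factor-driven endothelial tube area in a mixed cell culture, no cutoff stated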); conditions: VEGF-stimulated ADSC/ECFC co-culture, at 10 µM, stronger effect = higher value
# [11] = glucagon-like peptide 1 release enhancers, primary assay, NCI-H716 cell line, NPC library (AID 1117341;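 active means compound raises GLP1 secretion from the human gut endocrine cells, with no numeric limit stated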); conditions: NCI-H716 cells, at 10 µM, stronger effect = higher value
# [12] = HCT116 colon cancer cell growth inhibition, primary screen, CellTiter-Glo luminescence, NPC library (AID 1117342;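 active means compounds that lower survival of HCT116 colon cancer cells in the luminescence readout, no numeric limit stated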); conditions: at 20 µM (top of the series)
# [13] = CellTiter-Glo luminescent readout of SW480 viability loss, NPC library primary (AID 1117343;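 active means compounds that lower viability of the colon cancer cells in the luminescence readout, with no numeric limit stated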); conditions: CellTiter-Glo luminescence; at 20 µM (top of the series)
# [14] = decreased DLD-1 cellular survival, CellTiter-Glo luminescent readout, NPC compound collection, primary HTS (AID 1117346;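 active means compounds that lower survival of DLD-1 colon cancer cells in the luminescence readout, no cutoff given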); conditions: DLD-1 viability, CellTiter-Glo luminescence; at 20 µM (top of the series)
# [15] = MELAS cybrid survival, CellTiter-Glo 48 h, stronger effect = higher value
# [16] = Rieske KO mouse fibroblast survival, CellTiter-Glo 72 h
SMILES,liver cell % of control [1],parasite % of control [1],percent of negative control (+Dex) [2],z-score [2],z-score [3],z-score [4],fraction signal [5],"z-score [6, 15]","z-score [6, 16]",nuclear beta-catenin stimulation ([7]; at 10 µM),"nuclear beta-catenin stimulation ([7]; stimulation, at 2 µM)",insulin secretion stimulation [8],viability decrease [9],tube area decrease [10],GLP1 secretion stimulation [11],inhibition of viability [12],viability decrease (inhibition) [13],viability decrease (inhibition) [14]
O=C1NC(=O)C(c2ccccc2Cl)=C1Nc1cc(Cl)c(O)c(Cl)c1,90.9%,128% (inactive),95.5% (inactive),0.49,-0.07 (inactive),0.319 (inactive),-0.002 (inactive),-0.0492 (inactive),-0.159,,,,,,,,,
CCOC(=O)N1CCC(n2c(=O)[nH]c3cc(Cl)ccc32)CC1,,,,,,,,,,-2.8% (inactive),-0.2%,-5.2% (inactive),15.6% (inactive),14.4% (inactive),-8.8% (inactive),49.4% (inactive),19.8% (inactive),0.5% (inactive)
Cc1onc(-c2ccccc2Cl)c1C(=O)Cl,,,,,,,,,,-1.6% (inactive),-0.5%,0.3% (inactive),-16.4% (inactive),0.4% (inactive),0.1% (inactive),0.4% (inactive),26.4% (inactive),14.3% (inactive)
C[C@H]1C[C@H](O)c2ccsc2S1(=O)=O,,,,,,,,,,0.6% (inactive),2.7%,-0.8% (inactive),-1.3% (inactive),1.2% (inactive),1% (inactive),4.1% (active),-6.2% (inactive),-4% (inactive)
O=S1CCN(Cc2ccc(-c3ccc4ncnc(Nc5ccc(OCc6cccc(F)c6)c(Cl)c5)c4c3)o2)CC1,103%,99.6% (inactive),74.5% (inactive),-1.72,-0.375 (inactive),13.5 (active),-0.007 (inactive),0.445 (inactive),-0.225,,,,,,,,,
O=S(=O)(CCNCc1ccc(-c2ccc3ncnc(Nc4ccc(OCc5cccc(F)c5)c(Cl)c4)c3c2)o1)c1ccccc1,108%,102% (inactive),96.5% (inactive),-0.355,-0.37 (inactive),3.07 (inactive),-0.004 (inactive),0.171 (inactive),-0.45,,,,,,,,,
Fc1ccc(-c2ncn(C3CCNCC3)c2-c2ccnc(Oc3ccc(F)c(F)c3)n2)cc1,83%,166% (inactive),106% (inactive),1.34,0.595 (inactive),0.167 (inactive),0.003 (inactive),-0.134 (inactive),-0.514,,,,,,,,,
COC(=O)c1nc(Cl)c(Cl)nc1N,,,,,,,,,,15.9% (active),84.9%,2.2% (inactive),82.2% (active),110% (active),4.1% (inactive),75% (active),132% (active),101% (active)
COc1cc(Nc2ncc(-c3ccccc3)o2)cc(OC)c1OC,152%,18.6% (inactive),93.5% (inactive),0.42,1.53 (inactive),-0.164 (inactive),-0.0025 (inactive),1.37 (inactive),-0.275,,,,,,,,,
COc1ccccc1Oc1nccc(-c2c(-c3ccc(F)cc3)ncn2C2CCNCC2)n1,89.7%,136% (inactive),104% (inactive),0.275,0.105 (inactive),0.324 (inactive),0.001 (inactive),-0.339 (inactive),-0.367,,,,,,,,,
Cc1cccc(Oc2nccc(-c3c(-c4ccc(F)cc4)ncn3C3CCNCC3)n2)c1C,58.8%,99.5% (inactive),104% (inactive),0.6,-0.775 (inactive),8.3 (active),-0.0055 (inactive),-0.134 (inactive),-0.269,,,,,,,,,
